38 compounds from PubChem BioAssay AID720565 (National Center for Advancing Translational Sciences (NCATS), 2013) can be followed below.

Where “and” joins values, the source holds several entries; their conditions need not be identical. Equal entries are not always repeated. Inconclusive results are not listed. Calls of active or inactive are those of the source. Calls follow the shape of the dose curve; as a rule, active = well fitted activation curve with a large enough effect; inconclusive = small, poorly fitted or top-dose-only effect; inactive = no such curve, though single readings can be large or run the other way.
Potency is read from the fitted curve at half-maximal effect.

The experiment in a line: qHTS for small molecules that induce genotoxicity in ELG1 expressing cells: Confirmatory Assay for Cherry-picked Compounds. Also: nearly all actives have a fitted effect of over 35% in size. Conditions: ELG1-luciferase reporter cells, luminescence, 16 h; series mostly up to 46.1 µM. The gist of the method:
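Cells carrying the ELG1-luciferase reporter were exposed to compound for 16 hr at 37 C, 5% CO2, at 2,000 cells per well. Rise in luciferase activity, read with ONE-Glo after 30 min at room temperature, indicates genotoxic stress.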
(In qHTS, concentration-response curves come from the screen itself.)
In the case of `COCCn1c(C)cc(C(=O)COC(=O)c2cccnc2SC)c1C`, the Potency was 2.23 µM (active).

In the case of `COc1ccc2c(C)cc(SCC(=O)N3CCOCC3)nc2c1`, the Potency result was “inactive”.

Take `Fc1ccccc1-c1nc(-c2ccc(-c3nn[nH]n3)cc2)no1`: the Potency is 7.91 µM (active).

For the compound `Cc1cc(C)c(C#N)c(SCC(=O)Nc2cc(C)on2)n1`, the Potency is 4.99 µM (active).

On to `O=C1CCc2cc(NS(=O)(=O)c3ccccc3)cc3c2N1CC3`, for which the Potency result is “inactive”.

Turning to `NC(=O)C1CCN(c2cc(-c3ccc4c(c3)OCCCO4)ncn2)CC1`, the Potency was 9.96 µM (active).

As to `COc1ccc(/C=C/c2cnc3ccccc3n2)cc1OC`, the Potency is 0.112 µM (active).

Turning to `Cc1ccc(NC(=O)c2ccc(OC(=O)c3cc4ccccc4o3)cc2)cc1`, the Potency is 8.89 µM (active).

For `CC1CCc2nc(-c3cc4ccc(O)cc4oc3=O)sc2C1` (stereo not drawn), the Potency is 1.26 µM (active).

Turning to `Cc1cc(C(=O)COC(=O)c2ccc(F)cc2)c(C)n1C`, the Potency was 2.23 µM (active).

In the case of `Oc1ccc(/C=C/c2c(F)cccc2F)c2cccnc12`, the Potency is 9.96 µM (active).

Turning to `Cc1ccc2nc3sc(C(=O)NCc4ccco4)cc3cc2c1`, the Potency is 7.05 µM (active).

Turning to `O=c1[nH]c(-c2ccc(-c3cccc(Cl)c3)o2)nc2ccccc12`, the Potency is 1.12 µM (active) and 1.41 µM (active).

Regarding `COc1cc(OC)cc(-c2cc3cc4c(cc3cn2)OCO4)c1`, the Potency was 5.6 µM (active).

On to `C(=C\c1ccc2ccccc2n1)/c1ccc2ccccc2n1`, for which the Potency was 0.792 µM (active).

Regarding `O=c1c2ccccc2oc2ccc(-c3ccc4cc[nH]c4c3)cc12`, the Potency was 1.26 µM (active).

Consider `CC1CCC(NC(=O)CN2C(=O)NC(C)(C)C2=O)CC1` (stereo not drawn), for which the Potency result is “inactive”.

As to `O=C(COc1ccccc1F)Nc1ccc(-c2nc3ccccc3s2)cc1`, the Potency was 5 µM (active).

Take `Oc1cc(-c2ccc(N3CCCCC3)nc2)cc2cccnc12`: the Potency was 25 µM (active).

For `Cc1ccnc(NC(=S)N2CCN(c3ccc(N)cc3)CC2)c1`, the Potency is 14.1 µM (active).

As for `CC(=O)N1CCc2cc(Br)cc(S(=O)(=O)CCC(=O)Nc3c(C)n(C)n(-c4ccccc4)c3=O)c21`, the Potency entry was “inactive”.

As to `Cc1ccc(NC(=O)c2ccc(OC(=O)c3ccco3)cc2)cc1`, the Potency is 11.5 µM (active) and 14.1 µM (active).

Regarding `CCC1CCCCN1CCCNC(=O)c1ccc2nc(N3CCC(C)CC3)sc2c1` (stereo not drawn), the Potency is 0.0706 µM (active).

Regarding `Cc1cc(C(=O)COC(=O)C2=COCCO2)c(C)n1-c1ccccc1`, the Potency was 0.25 µM (active).

Consider `COc1cc(/C=C(\C#N)C(=O)Nc2cccc(C(=O)O)c2)ccc1OCc1ccc(F)cc1`, for which the Potency was 28.1 µM (active).

Consider `Oc1ccccc1-c1cc(-c2ccccc2)n[nH]1`, for which the Potency is 2.23 µM (active).

For `Fc1ccc2cc(CCO[C@H]3CCCCO3)ncc2c1`, the Potency is 3.97 µM (active).

Regarding `N#C/C(=C\c1cccnc1)c1ccccn1`, the Potency entry is “inactive”.

`O=C(CSc1nnc(-c2ccc(F)cc2)o1)Nc1ccc(S(=O)(=O)N2CCCCCC2)cc1`: the Potency entry is “inactive”.

Turning to `CC(=O)Oc1ccc(-c2nc(-c3ccccc3)no2)cc1`, the Potency is 2.81 µM (active).

For the compound `COc1cccc2oc(-c3ccccc3)cc(=O)c12`, the Potency is 4.45 µM (active).

Turning to `Cn1cccc1C(=O)Nc1ccc(N2CCOCC2)cc1`, the Potency was 7.05 µM (active).

On to `CCCCCCC[C@@H](C/C=C/CCC(=O)N(C)C/C(=C/Cl)C/C(=C\C(=O)N1CC(OC)=CC1=O)OC)OC`, for which the Potency was 1.99 µM (active).

As to `Cn1cccc1C(=O)OCC(=O)Nc1ccc2c(c1)OCCO2`, the Potency is 0.706 µM (active).

`Nc1ccccc1NC(=O)c1ccc(CNC(=O)OCc2cccnc2)cc1`: the Potency was 2.81 µM (active).

For the compound `O=C(CSc1nnc(-c2csc3c2CCCC3)o1)Nc1ccccc1`, the Potency is 575 nM (active) and 561 nM (active).

With `CN(C)c1cccc(-c2nnc(N3CCC(C(N)=O)CC3)s2)c1`, the Potency was 4.99 µM (active).

With `O=C1/C(=C/c2ccc(O)c(O)c2)Oc2ccccc21`, the Potency is 6.28 µM (active).
